Assay results: ChEMBL document CHEMBL3988442, “University of Dundee, Small-Polar-MMV Screening Library” (2021)
The campaign covered roughly 69,000 compounds. About 950 (1.4%) showed an effect of 50% or more. The list comes from a sample in which strong results are over-represented; it also holds similar structures and randomly drawn compounds.

What follows are compounds tested on Mycobacterium tuberculosis (assay: Cornell M. t heat shock assay; note: in the data most compounds retested in dose-response had high values).
Assay type: functional, organism-based
Parameters: dose or concentration left out as unconfirmed

| Compound | Percent Effect [%] |
| --- | --- |
| O=C(CS(=O)(=O)c1ccccn1)NC1CCCc2ccccc21 (stereo not given) | 34.88 |
| COc1cc(N2CC[C@@H](O)[C@@H]2Cc2cccnc2)ncn1.O=C(O)C(F)(F)F | 0.6687 |
| COCCN1C(=O)CC(N2CCN(c3ccc(F)cc3)CC2)C1=O (stereo not given) | -16.16 |
| O=c1c(-c2ccnc(N3CCCC[C@@H]3CO)n2)cnc2sccn12 | -1.826 |
| O=C(O)C(F)(F)F.c1csc(CN2Cc3nccn3CC(Cn3cncn3)C2)c1 (stereo not given) | -12.15 |
| CC(C)C(=O)N1CCN(C(=O)c2cscn2)[C@H]2CS(=O)(=O)C[C@H]21 | 73.31 |
| c1coc(-c2nc3c(c(NCc4n[nH]c5c4CCC5)n2)CCNCC3)c1 | -50.31 |
| O=C(O)C(F)(F)F.O=C1NCCN(CC2CC2)C12CCN(Cc1ccccc1)CC2 | -29.41 |
| CCC(C)NS(=O)(=O)Cc1cccc(NC(=O)C2=CCCC2)c1 (stereo not given) | 26.24 |
| Cn1cc(C(=O)NCc2cn3c(n2)CN(CC2CCOC2)CC3)cn1.O=C(O)C(F)(F)F.O=C(O)C(F)(F)F (stereo not given) | -28.66 |
| O=C1c2cnc(N3CCC(O)CC3)nc2CN1Cc1cccc(F)c1 | -32.08 |
| Cc1nc(Nc2ncc(C)s2)cc(C2CCCN2S(C)(=O)=O)n1 (stereo not given) | -9.231 |
| COCCCN(Cc1ccccn1)Cc1ccnn1C1CCCCO1.O=C(O)CC(O)(CC(=O)O)C(=O)O (stereo not given) | -20.24 |
| O=C(NC1CC1)N1CCC2(CC1)C(=O)NCCN2Cc1ccccc1.O=C(O)C(F)(F)F | 5.553 |
| CC(C)CNC(=O)N1CC[C@@H]2CN(Cc3cccnc3)S(=O)(=O)[C@@H]2CC1.O=C(O)C(F)(F)F | 36.35 |
| O[C@@H]1CN(c2nc3ccccc3o2)CC[C@H]1c1ccc2c(c1)OCO2 | -10.34 |
| CC(C)CCn1c(=O)nc2n1C(=O)N(c1ccc(F)cc1)C2 | 4.203 |
| CCN1C[C@H]2[C@@H](C1)N(C(=O)Cc1ccsc1)CC[C@H]2OC.O=C(O)C(F)(F)F | -3.863 |
| Cc1cc(NC(=O)c2nc(N3CCCC3)ncc2Cl)nc(C(C)C)n1 | 105.6 |
| CC(C)Cc1cc(CN2C[C@H]3CC[C@@H]2CN(Cc2cscn2)C3)n[nH]1 | 107.7 |
| CCNC(=O)NCc1ccccc1NS(=O)(=O)c1ccccc1 | 35.07 |
| CN(Cc1ncc(-c2ccccc2)o1)CC1CCCN1c1cccnn1 (stereo not given) | 0.462 |
| CN(CC1CCN(c2ccccc2)C1)c1ccc(Cn2ccnc2)cn1 (stereo not given) | 105.3 |
| CCn1cc2c(n1)CN(CC1CC1)CC2COCC1CC1.O=C(O)C(F)(F)F (stereo not given) | 0.92 |
| Cc1ccccc1CN1CCCC1c1cccc(Nc2nccs2)n1 (stereo not given) | 106.1 |
| CC(C)c1nnc2n1CCN(Cc1csc(-c3cnn(C)c3)n1)C2 | 2.86 |
| O=C(O)C(F)(F)F.O=C(c1ccc[nH]1)N1CCn2cc(Cn3cccn3)nc2C1 | -0.1806 |
| CC1N(C)C(=O)COC12CCN(Cc1nccs1)CC2.O=C(O)C(F)(F)F (stereo not given) | 2.077 |

| Compound | Percent Effect [%] |
| --- | --- |
| Cc1csc(NC(=O)c2cnc(C3CCCN3)cn2)n1.Cl (stereo not given) | 82.89 |
| CCc1nc(C2CCCN2Cc2nccn2Cc2ccccc2)no1 (stereo not given) | 20.06 |
| CCN1C[C@H]2C[C@H](C(=O)NCc3cccnc3)[C@@H](C1)O2 | -4.927 |
| COC(=O)CC(C)(C)CC(=O)N1CCC(C(F)(F)F)CC1 | -1.161 |
| c1ccc(C2CCN(c3cncc(-n4cccn4)n3)CC2)cc1 | -1.073 |
| CN1CCCC(c2cccc(-c3cccc(Cl)c3)n2)C1 (stereo not given) | -13.07 |
| COc1ccc(CCC2CCCCN2)cc1.Cl (stereo not given) | -16.14 |
| O=C(Nc1c(N2CCCC2)cccc1N1CCCC1)c1cnsn1 | 3.548 |
| Cc1ccc(C2(CN3CCN(Cc4cnc(C)n4C)CC3)CC2)cc1.Cl | -8.472 |
| Cc1nc(Cn2c3c(ccc2=O)CC(NC(C)C)CC3)cs1.O=C(O)C(F)(F)F.O=C(O)C(F)(F)F (stereo not given) | 34.33 |
| COC[C@H]1CC[C@@H]2[C@@H](CCN2Cc2ccccn2)O1.O=C(O)C(F)(F)F.O=C(O)C(F)(F)F | -12.12 |
| Cc1cccc(=O)n1CCCNc1nc(N(C)C)nc2c1CCNC2 | 44.77 |
| O=C(O)C(F)(F)F.c1cncc(-c2ccc3c(c2)C2(CC3)CCN(c3nncs3)CC2)c1 | 12.31 |
| O=C1CCCN1Cc1nnc2n1CCCN(C(=O)c1ccc[nH]1)C2 | 27.49 |
| CN(CCO)Cc1cc(Cl)ccc1OCC(O)CN1CCCCCC1 (stereo not given) | 54.32 |
| Cc1ncsc1-c1nnc(C2CCCN2C(=O)CCn2cccn2)o1 (stereo not given) | 13.77 |
| CCc1ccc(CN2CCN(c3ccc(Cl)nn3)CC2)nc1 | 15.06 |
| CCC(C)S(=O)(=O)N1CCc2nc(C3CCNCC3)ncc2C1.Cl (stereo not given) | -3.075 |
| Cc1cccc(-c2ccc(C(=O)N3CCSCC3)c(=O)[nH]2)c1 | 96.07 |
| CC(=O)N1N=C(c2cccs2)OC1C(=O)Nc1ccccc1 (stereo not given) | 6.727 |
| CC(C)NC(=O)N1C[C@H](OCc2cccnc2)[C@H]2COC[C@H]21.O=C(O)C(F)(F)F | 2.427 |
| COc1ccc(CNC(Cc2ccsc2)c2ccc(C)cn2)c(OC)c1 (stereo not given) | 104.3 |
| Cn1cc(N2C(=O)CC[C@@H]3[C@H]2CCN3Cc2nccs2)cn1.O=C(O)C(F)(F)F | -19.88 |
| Br.CCOc1ccc(N(CC(=O)c2ccccc2)C2=NCCCCC2)cc1 | 104.1 |
| CCn1ccnc1CN1CCN(CCC(=O)NC2CCCCC2)CC1 | 24.85 |
| Clc1ccccc1C1(c2ccnc(C3CCCC3)n2)CCNCC1 | 57.06 |
| COCc1nn(C(C)C)c2c1CCN(Cc1ccoc1)C2.O=C(O)C(F)(F)F | -50.08 |
